# Results filed as inconclusive are left out. Calls of active or inactive are those of the source. Calls come from the whole dose curve; as a rule, active = well fitted curve in the direction sought with a large enough effect in the repeat runs; inconclusive = weak or mixed curves; inactive = no such curve, though single readings can be large; an effect the other way counts as inactive or inconclusive.
# Assay: A CellTox Green Cytotoxicity Assay to monitor cytotoxicity in HEK293 cells - 0 hour (AID 1224869)
# Conditions: CellTox Green fluorescence; series mostly up to 76.8 µM; cytotoxicity: at the top concentration
# Procedure, shortened: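 Cells (HEK293, 600/well) and dye reagent are dispensed together. After 5 h at 37 C, 23 nL compound is pinned in. Plates stay at 37 C for 40 h with fluorescence read at 0h, 8h, 16h, 24h, 32h and 40h.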
# % is set by controls: 0 for no effect and ±100 for the full control effect.
# Note: nearly all actives have a fitted effect of over 50% in size.
SMILES,cytotoxicity,Potency
Brc1c2ccccc2cc2ccccc12,0.946% (inactive),
C[C@H](CCC(=O)O)[C@H]1CC[C@H]2[C@@H]3CC[C@@H]4C[C@H](O)CC[C@]4(C)[C@H]3C[C@H](O)[C@]12C,-2.81% (inactive),
COC(=O)C1=C(C)NC(COC(N)=O)=C(C(=O)OC(C)C)C1c1cccc(Cl)c1Cl (stereo not given),2.53% [at 35.3 µM] (inactive),
CCCCOC(=O)CCCCCCCC(=O)OCCCC,0.914% (inactive),
CCN(CC)c1ccc(C(=C2C=CC(=[N+](CC)CC)C=C2)c2cc(S(=O)(=O)O)ccc2S(=O)(=O)[O-])cc1,5.6% [at 35.3 µM] (inactive),
C#C[C@]1(O)CC[C@H]2[C@@H]3CCc4cc(OC5CCCC5)ccc4[C@H]3CC[C@@]21C,-7.14% [at 35.3 µM] (inactive),
CCCCCCCCCCCCCCCCCCOS(=O)(=O)O,1.39% (inactive),
CCC(C)(C)CC,-3.18% (inactive),
CCOC(=O)NCCOc1ccc(Oc2ccccc2)cc1,0.61% (inactive),
O[C@@H](COc1cccc2ncccc12)CN1CCN(C2c3ccccc3[C@@H]3[C@H](c4ccccc42)C3(F)F)CC1 (stereo not given in full),0.909% [at 35.3 µM] (inactive),
O=[N+]([O-])c1ccc(NCCO)c(OCCO)c1,1.63% (inactive),
CN1CCN(C(c2ccccc2)c2ccccc2)CC1,2.53% [at 35.3 µM] (inactive),
O=C(O)c1nc(Cl)c(Cl)c(Cl)c1Cl,-3.39% (inactive),
O=C(O)C1(C(=O)O)CCC1.[NH2-].[NH2-].[Pt+2],-21.3% [at 35.3 µM] (inactive),
CCCCCCCCCCCCCCOS(=O)(=O)O,3.48% (inactive),
CCN(CC)CCOC(=O)C(Cc1cccc2ccccc12)CC1CCCO1 (stereo not given),-1.33% [at 35.3 µM] (inactive),
CCCNCC(O)COc1ccccc1C(=O)CCc1ccccc1 (stereo not given),3.72% [at 35.3 µM] (inactive),
O=C1C(O)=C(O)C(=O)C(O)=C1O,-5.81% [at 35.3 µM] (inactive),

SMILES,cytotoxicity,Potency
C/C(=C(\CCOP(=O)(O)O)SC(=O)c1ccccc1)N(C=O)Cc1cnc(C)nc1N,0.458% [at 6.97 µM] (inactive),
C=CC(=O)OCCOCCOCCOCCOC(=O)C=C,,inactive
CC(=O)c1ccc2c(c1)N(CCCN(C)C)c1ccccc1S2,2.98% [at 35.3 µM] (inactive),
CNCCCN1c2ccccc2CCc2ccccc21,1.09% [at 35.3 µM] (inactive),
C/C=C(/C(=C/C)c1ccc(OC(C)=O)cc1)c1ccc(OC(C)=O)cc1,-8.32% [at 35.3 µM] (inactive),
O=C(Cl)c1cc(C(=O)Cl)cc(C(=O)Cl)c1,3.06% (inactive),
NCC(=O)CCC(=O)O,0.357% [at 35.3 µM] (inactive),
CCCCCCCC#N,-7.11% (inactive),
CCCCCCCCCCCCN1CCCCCC1=O,-5.22% (inactive),
O=C(Nc1ccccc1)c1ccccc1O,5.19% (inactive),
CCC(C)O (stereo not given),-6.77% (inactive),
O=[N+]([O-])c1cccc(S(=O)(=O)O)c1,-0.862% (inactive),
CN(C)CCN(Cc1ccccc1)c1ccccn1,1.09% [at 35.3 µM] (inactive),
CCNc1cc(O)ccc1C,18.3% (inactive),
C#CCN(C)CCCOc1ccc(Cl)cc1Cl,-4.56% [at 35.3 µM] (inactive),
Nc1cc(C(=O)O)c(O)c(S(=O)(=O)O)c1,0.151% (inactive),
C=C1C(=C/C=C2\CCC[C@]3(C)[C@@H]([C@H](C)/C=C/[C@@H](O)C4CC4)CC[C@@H]23)C[C@@H](O)C[C@@H]1O,0.68% [at 35.3 µM] (inactive),

# Assay: qHTS RealTime-Glo MT Cell Viability Assay in HepG2 cells - 40 hour (AID 1224870)
# Conditions: RealTime-Glo luminescence; series mostly up to 76.8 µM; activity change, negative = cytotoxic: at the top concentration
# Procedure, shortened: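 HepG2 cells mixed with RealTime-Glo MT reagents (NanoLuc plus cell-permeant prosubstrate) were seeded at 600 cells/well, incubated 5 h at 37 C/5% CO2, then pinned with compounds in DMSO; nonlytic luminescence tracked viability during 40 h treatment.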
row,SMILES,"activity change, negative = cytotoxic"
1,Brc1c2ccccc2cc2ccccc12,-3.21% (inactive)
2,C[C@H](CCC(=O)O)[C@H]1CC[C@H]2[C@@H]3CC[C@@H]4C[C@H](O)CC[C@]4(C)[C@H]3C[C@H](O)[C@]12C,1.17% (inactive)
3,CCCCOC(=O)CCCCCCCC(=O)OCCCC,2.11% (inactive)
4,CCN(CC)c1ccc(C(=C2C=CC(=[N+](CC)CC)C=C2)c2cc(S(=O)(=O)O)ccc2S(=O)(=O)[O-])cc1,-2.59% [at 35.3 µM] (inactive)
5,C#C[C@]1(O)CC[C@H]2[C@@H]3CCc4cc(OC5CCCC5)ccc4[C@H]3CC[C@@]21C,-24.8% [at 35.3 µM] (inactive)
6,CCCCCCCCCCCCCCCCCCOS(=O)(=O)O,0.922% (inactive)
7,CCC(C)(C)CC,-2.07% (inactive)
8,CCOC(=O)NCCOc1ccc(Oc2ccccc2)cc1,-10.9% (inactive)
9,O[C@@H](COc1cccc2ncccc12)CN1CCN(C2c3ccccc3[C@@H]3[C@H](c4ccccc42)C3(F)F)CC1 (stereo not given in full),-24.2% [at 35.3 µM] (inactive)
10,O=[N+]([O-])c1ccc(NCCO)c(OCCO)c1,-14.1% (inactive)
11,CN1CCN(C(c2ccccc2)c2ccccc2)CC1,2.33% [at 35.3 µM] (inactive)
12,O=C(O)c1nc(Cl)c(Cl)c(Cl)c1Cl,7.29% (inactive)
13,O=C(O)C1(C(=O)O)CCC1.[NH2-].[NH2-].[Pt+2],0.0983% [at 35.3 µM] (inactive)
14,CCCCCCCCCCCCCCOS(=O)(=O)O,3% (inactive)
15,CCN(CC)CCOC(=O)C(Cc1cccc2ccccc12)CC1CCCO1 (stereo not given),1.94% [at 35.3 µM] (inactive)
16,CCCNCC(O)COc1ccccc1C(=O)CCc1ccccc1 (stereo not given),-15.3% [at 35.3 µM] (inactive)
17,O=C1C(O)=C(O)C(=O)C(O)=C1O,-1.67% [at 35.3 µM] (inactive)
18,C/C(=C(\CCOP(=O)(O)O)SC(=O)c1ccccc1)N(C=O)Cc1cnc(C)nc1N,-0.476% [at 6.97 µM] (inactive)
19,CC(=O)c1ccc2c(c1)N(CCCN(C)C)c1ccccc1S2,-1.75% [at 35.3 µM] (inactive)
20,C/C=C(/C(=C/C)c1ccc(OC(C)=O)cc1)c1ccc(OC(C)=O)cc1,-0.231% [at 35.3 µM] (inactive)
21,NCC(=O)CCC(=O)O,0.0599% [at 35.3 µM] (inactive)
22,CCCCCCCC#N,-0.317% (inactive)
23,CCCCCCCCCCCCN1CCCCCC1=O,-11.8% (inactive)
24,CCC(C)O (stereo not given),-1.08% (inactive)
25,O=[N+]([O-])c1cccc(S(=O)(=O)O)c1,-12.8% (inactive)
26,CN(C)CCN(Cc1ccccc1)c1ccccn1,-10.4% [at 35.3 µM] (inactive)
27,CCNc1cc(O)ccc1C,-0.456% (inactive)
28,C#CCN(C)CCCOc1ccc(Cl)cc1Cl,-15.3% [at 35.3 µM] (inactive)
29,Nc1cc(C(=O)O)c(O)c(S(=O)(=O)O)c1,0.941% (inactive)
30,C=C1C(=C/C=C2\CCC[C@]3(C)[C@@H]([C@H](C)/C=C/[C@@H](O)C4CC4)CC[C@@H]23)C[C@@H](O)C[C@@H]1O,-12.1% [at 35.3 µM] (inactive)
